# Bioassay records as filed in PubChem BioAssay.
# ATG4B inh: inhibitors of human ATG4B cysteine protease; Q9Y4P1; hit rate 0.51% among 340,000; ATG4B cleavage of LC3-PLA2, NBD-HPC fluorescence, 1 h; AID 504462; inhibition, % at 8.33 µM
# Target sequence (Q9Y4P1 whole entry, looked up): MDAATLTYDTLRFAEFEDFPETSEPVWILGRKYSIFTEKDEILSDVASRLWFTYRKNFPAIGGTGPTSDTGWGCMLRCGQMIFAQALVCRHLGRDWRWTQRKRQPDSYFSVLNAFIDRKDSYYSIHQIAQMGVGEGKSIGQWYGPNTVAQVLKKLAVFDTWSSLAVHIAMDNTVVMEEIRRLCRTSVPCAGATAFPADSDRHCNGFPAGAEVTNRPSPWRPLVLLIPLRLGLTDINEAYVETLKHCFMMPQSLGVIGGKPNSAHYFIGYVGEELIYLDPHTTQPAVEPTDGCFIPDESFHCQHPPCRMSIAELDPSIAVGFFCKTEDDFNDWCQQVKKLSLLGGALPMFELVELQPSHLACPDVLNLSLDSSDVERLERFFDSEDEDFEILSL
# PKA-R2B act: activators of human PKA-R2B complex | activation, % at 11.4 µM | PKA-R2B holoenzyme dissociation, Cy5-IP20 fluorescence polarization; R2B truncated from residue 108, S112A mutant; 0% DMSO only, 100% 113 µM cGMP | hit rate 0.079% among 340,000;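 active = activation above a cutoff set at the mean over all compounds plus 3 SD, cut at about 18% in these data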;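 also: higher means more holoenzyme dissociation and a rise in polarization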
# VLA-4 inh: inhibition in a human VLA-4 binding assay | inhibition, % (about 7 µM as worked out from the volumes in the protocol) | hit rate 0.2% among 330,000 | P13612 | VLA-4 expressing cells, ligand binding flow cytometry; in the data active = inhibition above about 50%
# CendR NRP1 mod: NRP-1/CendR interaction modulation; O14786; hit rate 0.85% among 360,000; inhibition, % at 25 µM; FAM-RPARPAR peptide binding to NRP-1, fluorescence polarization;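 active = inhibition or corrected inhibition above about 18%, plus a signal ratio from 0.5 to 1.5, limit read from the data, passing the limit was not always enough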
# PKA-R1A activ: PKA-R1A complex activation | hit rate 0.083% among 340,000 | AID 504707 | P00514+P68181 | activation, % at 11.4 µM | PKA-R1A dissociation, Cy5-IP20 fluorescence polarization; scaled: DMSO 0%, 113 µM cGMP 100%;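 active = percent activation above the mean of all tested compounds plus 3 SD, cut at about 19% in these data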;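 also: higher means more PKAc released from R1A so a rise in polarization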
# VLA-4 allo CP: confirmation of allosteric modulators of human VLA-4 integrin; inhibition, % at 6.7 µM; AID 2813; shares compounds with VLA-4 inh; U937 cells, HUTS-21 LIBS mAb binding, flow cytometry; LDV ligand present at threefold Kd; hit rate 2% among 1,300;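 also: 0% = ligand without compound and 100% = no ligand background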
# Starred values were filed as active, the others as inactive; x = no result given. Compounds with a hit are over-represented: about 1.6% of the library has one in this group of screens. Rule as the data show it, unless noted: active = inhibition above about 40%; inactive = the rest.
SMILES,ATG4B inh,PKA-R2B act,VLA-4 inh,CendR NRP1 mod,PKA-R1A activ,VLA-4 allo CP
COc1ccccc1-c1sc2ccccc2c1-c1ccc(OCCN2CCCCC2)cc1,-1.7,2.8,x,-1.4,2.3,0.0
COCCNC(=O)C1C(=O)Nc2ccccc2C(=O)N1Cc1ccccc1 (stereo not drawn),x,x,x,12.9,x,x
Cc1ccccc1CNC(=O)c1ccc2nc(N3CCOCC3)sc2c1,15.1,-0.9,-3.7,-6.2,-12.9,11.0
COc1ccc(C)cc1S(=O)(=O)N1CCCC(N2CCN(c3ccccc3)CC2)C1 (stereo not drawn),x,-5.1,x,1.7,-1.1,x
CCCC[C@@H]1C=C(C(=O)O)[C@H](c2ccc(C)cc2)N1S(=O)(=O)c1ccc(C)cc1,-4.3,-0.9,52.9*,-9.3,-7.4,-2.1
CCC(CO)NCCNC(CC)CO (stereo not drawn),-3.9,-5.5,50.2*,1.1,-12.9,2.6
N/C(=N\S(=O)(=O)c1cccs1)c1ccccc1Cl,11.3,-5.9,15.2,5.1,-6.0,x
O=C(O)CCC(=O)Nc1ccc(S(=O)(=O)Nc2nccs2)cc1,0.7,3.1,56.5*,2.2,3.8,-3.0
Cc1ccc(S(=O)(=O)N2[C@@H](c3ccc4c(c3)OCO4)C(C(=O)O)=C[C@H]2CC2CCCC2)cc1,10.1,-10.9,22.2,-4.5,-7.3,0.6
COc1cccc(-c2ncc3ccccc3c2COC(=O)c2ccc(Br)cc2)c1,-5.0,13.2,-1.0,-3.7,2.7,x
COc1cccc(C2CC(=O)Nc3cc4c(cc32)OCCO4)c1OC(C)C (stereo not drawn),-2.0,-11.6,-10.4,0.9,-1.8,-5.8
Cc1nc2nc(C)n(CCN3CCOCC3)c(=O)c2c(-c2cccc([N+](=O)[O-])c2)c1C(=O)CCCCCCCCCCN1CCC(c2ccccc2)(c2ccccc2)CC1,-18.0,-10.1,x,-3.1,-6.6,x
COC(=O)[C@]1(Cc2ccccc2)N[C@H](CN(C)C(C)=O)[C@@H]2C(=O)N(Cc3ccccc3)C(=O)[C@@H]21,-1.4,-14.1,38.9,-7.5,-6.2,2.7
Nc1ncnc(N)c1N=Nc1ccccc1,4.9,-12.1,-13.9,7.3,8.2,x
CCN1C(=O)[C@H]2[C@@H](c3ccc(C(F)(F)F)cc3)N[C@]3(CCCN(Cc4ccc(C(F)(F)F)cc4)C3=O)[C@H]2C1=O,x,-2.3,x,-4.9,-7.0,x
COc1ccccc1NC(=O)CCNC(=O)C1CCN(S(=O)(=O)c2ccccc2)CC1,x,-11.7,x,1.3,6.2,x
Cc1cc(C(=O)CN2CCCC(C)C2)c(C)n1-c1ccc(F)cc1 (stereo not drawn),0.3,3.1,41.9,-16.4,5.7,-10.2
Cc1cc(C)cc(N(CC(=O)Nc2ccc(Br)cc2)S(=O)(=O)c2c(C)[nH]c(=O)[nH]c2=O)c1,2.0,-10.9,2.2,2.0,-14.3,12.3
CNS(=O)(=O)c1cccc(C(=O)OCC(=O)NC2CCCC(C)C2C)c1 (stereo not drawn),-12.8,0.8,-12.1,12.1,-2.7,-1.1
COc1ccccc1N(C(=O)c1snc(C(N)=O)c1N)C(C(=O)NC1CCCC1)c1ccc(N(C)C)cc1 (stereo not drawn),-2.8,-3.9,-8.9,3.6,-4.0,x
CS(=O)(=O)N(CC(=O)Nc1ccc(S(=O)(=O)N2CCCC2)cc1)c1cccc(F)c1,-5.0,-0.9,24.6,1.8,-2.8,x
Cc1cc(S(=O)(=O)Nc2noc3ccccc23)ccc1F,-3.2,-1.7,-8.0,10.1,-1.6,x
CCN(CC)CCSc1nnc2c3ccccc3n(Cc3ccccc3)c2n1,-6.9,1.7,11.7,-0.3,4.6,x
CC[C@@H]1C=C(C(=O)O)[C@H](c2cccc(C)c2)N1S(=O)(=O)c1ccc(C)cc1,-8.4,-11.0,28.0,-11.1,-8.7,-0.1
CCOC(=O)N1CCN(C(=O)CN(C)S(=O)(=O)c2ccc3c(c2)C(C)(C)C(=O)N3C)CC1,-11.6,0.6,-10.6,8.2,4.1,-0.9
SMILES,ATG4B inh,PKA-R2B act,VLA-4 inh,CendR NRP1 mod,PKA-R1A activ,VLA-4 allo CP
CCOC(=O)C1=C(C)C2C3C(=O)N(c4ccc(C)cc4C)C(=O)C3C1(C)C1C(=O)N(c3ccc(C)cc3C)C(=O)C21 (stereo not drawn),-7.5,-12.8,43.0,0.0,7.6,-8.5
COc1ccc(-c2nnc3ccc(SCC(=O)NCc4ccco4)nn23)cc1OC,4.8,-5.2,9.8,10.3,-5.4,0.7
O=C(COC(=O)c1ccc(O)cc1)Nc1ccccc1,-1.7,-11.2,-15.8,11.3,-3.4,1.8
CCOC(=O)c1c(C)nc2sc3c(=O)n(-c4ccc(C)cc4)cnc3c2c1-c1ccc(OC)cc1,-4.9,-11.5,93.7*,3.1,-8.9,10.9
C[C@H](Cc1ccccc1)Nc1ncnc2c1ncn2[C@@H]1O[C@H](CO)[C@@H](O)[C@H]1O,-2.3,-0.5,59.0*,-8.6,0.2,3.8
CCN(C[C@H]1N[C@@](Cc2ccccc2)(C(=O)OC)[C@H]2C(=O)N(Cc3ccccc3)C(=O)[C@@H]12)C(=O)C1CCCCC1,-4.8,4.7,8.8,-0.2,-5.7,-4.2
O=C(CSc1nnc(-c2ccc(Cl)cc2)n1Cc1ccco1)NCc1ccc2c(c1)OCO2,-6.1,7.9,89.4*,5.3,-4.4,0.0
FC(F)(F)c1ccccc1Cc1c(-c2cccc(Cl)c2)nc2ccc(Cl)cn12,x,x,x,-7.7,x,x
CCOCc1nc(N)nc(N)c1-c1cccc(Cl)c1,x,-12.8,x,11.6,-8.8,x
O=C(O)c1cc(-c2ccc(Cl)c(Cl)c2)n(-c2ccccc2)n1,9.0,0.2,47.4,4.2,-0.3,-7.7
Cc1cc(C)n(/C(=C\N(C)C)C(=O)c2cccc([N+](=O)[O-])c2)n1,8.1,-4.7,41.7,5.8,-1.0,-17.5
COc1ccc([C@H]2C[C@@H](O)[C@H](n3cc(C4CC4)nn3)CN2C(=O)c2cccs2)cc1,x,11.1,x,-12.7,2.3,x
COc1ccccc1C(C#N)c1cccc(Cl)n1 (stereo not drawn),0.5,-7.4,2.8,-2.5,-3.4,x
C[C@@H]1CN([C@@H](C)CO)C(=O)Cc2cc(NC(=O)Nc3ccc4c(c3)OCO4)ccc2O[C@@H]1CN(C)C(=O)NC1CCCCC1,-9.0,5.5,-16.6,-0.4,-10.7,x
Cc1ccccc1NC(=O)c1ccc2nc(N3CCOCC3)sc2c1,2.9,3.8,17.8,-6.3,-7.7,8.4
CC(=O)c1ccc(NC(=O)COC(=O)c2ccc(F)cc2F)cc1,-3.6,10.9,10.8,1.0,7.9,-2.1
COc1ccc(-c2nnc3ccc(SCC(=O)N4CCCCC4)nn23)cc1OC,-9.1,-9.6,21.4,13.3,0.3,7.0
COc1cccc(OCc2cc(C(=O)N(C)Cc3nccn3C)no2)c1,2.4,-3.1,13.6,13.2,1.7,x
CC(c1nc2ccccc2n1Cc1ccccc1)n1c(-c2cnccn2)nc2ccccc21 (stereo not drawn),x,x,x,9.1,x,x
Cc1sc2nc(CSc3ccccc3)nc(NCCN(C)C)c2c1C,5.6,4.1,28.6,-13.2,-1.5,x
N#CC1CC(c2ccccc2)Nc2cc(Cl)ccc2N1 (stereo not drawn),-3.9,-3.9,-6.7,-9.3,-3.8,x
CC(C)(C)OC(=O)Nc1ccccc1-n1nnnc1C(C(=O)c1ccccc1)N1CCN(c2ccccn2)CC1 (stereo not drawn),x,x,x,1.5,x,x
